Source: PubChem BioAssay
CYP2C19 act: human CYP2C19 activators, primary screen, biochemical, luminescence; recombinant CYP2C19, luciferin-H EGE luminescence; stronger effect = higher value; 0 = fully inhibited enzyme, 1 = untreated enzyme; activation factor at 5 µM; 96,000 tested, under 10 active;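 active = activation factor of at least 2 at 5 µM in the primary screen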
Mac1 fbg enh: enhancers of CD11b/CD18 adhesion to fibrinogen, primary screen, K562 cells, luminescence | activation, % at 10 µM | ATPlite luminescence | AID 1499, 2009 | 93,000 tested, 0.07% active | Integrin beta-2 (Homo sapiens) + Integrin alpha-M (Homo sapiens), P05107+P11215;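 active = 10 µM primary screen giving 50% or more activity, confirmed by 40% or more on retest at that dose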
Target sequence (P05107 whole entry, looked up, other chains not shown): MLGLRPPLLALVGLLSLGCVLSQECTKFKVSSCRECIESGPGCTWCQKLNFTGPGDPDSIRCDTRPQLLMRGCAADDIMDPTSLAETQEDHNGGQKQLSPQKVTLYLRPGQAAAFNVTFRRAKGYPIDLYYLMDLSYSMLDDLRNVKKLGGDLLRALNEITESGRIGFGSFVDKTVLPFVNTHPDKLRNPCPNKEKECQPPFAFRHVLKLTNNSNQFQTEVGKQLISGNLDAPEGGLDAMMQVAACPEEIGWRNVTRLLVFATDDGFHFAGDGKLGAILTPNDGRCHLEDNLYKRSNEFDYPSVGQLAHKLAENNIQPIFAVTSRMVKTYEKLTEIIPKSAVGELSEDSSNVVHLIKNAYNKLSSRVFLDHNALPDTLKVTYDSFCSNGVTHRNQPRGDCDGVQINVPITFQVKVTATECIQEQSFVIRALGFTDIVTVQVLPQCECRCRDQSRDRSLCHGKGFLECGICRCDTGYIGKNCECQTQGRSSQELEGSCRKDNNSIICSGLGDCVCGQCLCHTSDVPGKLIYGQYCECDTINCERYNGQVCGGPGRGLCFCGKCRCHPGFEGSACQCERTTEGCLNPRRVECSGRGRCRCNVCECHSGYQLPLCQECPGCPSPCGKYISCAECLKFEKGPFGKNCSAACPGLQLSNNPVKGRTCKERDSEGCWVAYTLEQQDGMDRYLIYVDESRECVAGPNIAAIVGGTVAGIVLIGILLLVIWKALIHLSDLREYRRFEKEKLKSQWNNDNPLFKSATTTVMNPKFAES
CYP2C19 inhib: blockers of cytochrome P450 2C19 activity – biochemical, luminescence, ADME assay, primary screen. 96,000 tested, 21% active. CYP2C19 Supersomes, luciferin-H EGE luminescence, 30 min. inhibition, % at 5 µM. P33261;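 active = CYP2C19 inhibition above a set limit at 5 µM in the primary screen, cut at about 50% in these data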
CYP2C9 act: human CYP2C9 activators, primary screen, biochemical, luminescence. activation factor at 5 µM. AID 1024, 2008. recombinant CYP2C9, luciferin-H conversion; stronger effect = higher value; factor 1 = untreated enzyme, 0 = blocked. 96,000 tested, 1.4% active. Cytochrome P450 2C9 (Homo sapiens), P11712;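 active = activation factor of 2 or more for CYP2C9 at a 5 µM dose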
CYP2C9 inh: blockers of cytochrome P450 2C9 activity – biochemical, luminescence, ADME assay, primary screen | CYP2C9 Supersomes, luciferin-H conversion | inhibition, % at 5 µM | 96,000 tested, 20% active | AID 777, 2007;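 active = blocking of liver enzyme CYP2C9 beyond about 50% at 5 µM, limit read from the data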
CD11b adhes inh: inhibitors of CD11b/CD18 adhesion to fibrinogen, primary screen, K562 cells, luminescence; Integrin beta-2 (Homo sapiens) + Integrin alpha-M (Homo sapiens), P05107+P11215; 93,000 tested, 0.54% active; ATPlite luminescence; Mn2+ added to activate the integrin; inhibition, % at 10 µM;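 active = primary inhibition of 50% or more at 10 µM, then 40% or more on retest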
Large screens that a line does not name were inactive. An excerpt weighted towards active compounds, which were near 28% of everything screened.

O=C(Nc1ccccc1)O/N=C/c1ccccc1Cl	none
O=C(NCc1ccc(F)cc1)C1CCC(=O)N1C1CCCCC1 (stereo not drawn)	none (no result: Mac1 fbg enh, CD11b adhes inh)
O=C(COC(=O)c1cc(S(=O)(=O)N2CCOCC2)cs1)c1ccccc1	none
O=C(Nc1cccc(Oc2ccc3c(c2)C(=O)NC3=O)c1)c1cccs1	none (no result: CYP2C19 act, CYP2C19 inhib, CYP2C9 act, CYP2C9 inh)
Cc1cccc(CCNS(=O)(=O)c2cnc[nH]2)c1	CYP2C19 inhib 61, CYP2C9 inh 92
C=CCn1c(COc2ccc(Cl)cc2)nnc1SCC(=O)N/N=C/c1ccccc1	none (no result: Mac1 fbg enh, CD11b adhes inh)
C/C(=N\N=C(/N)SC1CC(=O)N(c2ccc(Br)cc2)C1=O)c1cccs1 (stereo not drawn)	none
O=C(NCc1cccs1)C1CCC(CNS(=O)(=O)c2cccs2)CC1 (stereo not drawn)	none
COc1ccc(/C=N/n2c(SC)nnc2-c2ccccc2)cc1C	CYP2C19 inhib 54
COCCN1C(=O)C(CC(=O)Nc2ccc(C(C)=O)cc2)SC1=Nc1ccccc1 (stereo not drawn)	CYP2C19 inhib 54, CYP2C9 inh 72
Cc1cccc(NC(=O)CO/N=C/c2ccc3c(c2)OCO3)c1	none (no result: CYP2C19 act, CYP2C19 inhib, CYP2C9 act, CYP2C9 inh)
Cc1ccc(S(=O)(=O)N2c3ccccc3NC(=O)C2CC(=O)Nc2ccccc2)cc1 (stereo not drawn)	CYP2C19 inhib 57, CYP2C9 inh 89
CCc1ccc(C2CC(c3ccco3)=NN2S(C)(=O)=O)cc1 (stereo not drawn)	CYP2C19 inhib 62 (no result: Mac1 fbg enh, CD11b adhes inh)
Cc1ccc(-c2n[nH]c(=O)c3ccccc23)cc1N	CYP2C19 inhib 67.6
O=C(CSc1nnc(Cc2ccccc2)o1)NCCc1ccccc1	none
CCCOc1ccccc1N1C(=O)CC(N2CCOCC2)C1=O (stereo not drawn)	none
COC(=O)c1ccc(Nc2nc(C)cc(C)n2)cc1	none
Cc1nn(CCC#N)c(NC(=O)c2ccc(Cl)cc2Cl)c1P(=O)(Nc1ccc([N+](=O)[O-])cc1)N1CCOCC1 (stereo not drawn)	none
COc1ccccc1C(=O)NCCc1nc2ccccc2[nH]1	CYP2C19 inhib 88, CYP2C9 inh 58
COc1ccc(S(=O)(=O)Cc2ccc(C(=O)N3CCN(Cc4ccccc4)CC3)o2)cc1	CYP2C9 inh 87
COc1ccc(NC(=O)CN2c3cccc4cccc(c34)S2(=O)=O)c(OC)c1	CYP2C19 inhib 91.2
O=C(CC(SCCO)c1ccc(F)cc1)c1ccco1 (stereo not drawn)	none
Cc1ccc([N+](=O)[O-])cc1NC(=S)NC(=O)C(C)(C)C	CYP2C19 inhib 59, CYP2C9 inh 82 (no result: Mac1 fbg enh, CD11b adhes inh)
C=CCn1c(SCC(=O)Nc2ccc3c(c2)OCO3)nnc1-c1ccccc1	CYP2C19 inhib 53.8, CYP2C9 inh 51.9
O=C(CCc1nc(-c2ccccc2)no1)NCc1cccnc1	CYP2C9 inh 51
O=c1cc(CN2CCC3(CC2)OCCO3)c2c(ccc3ccccc32)o1	CYP2C19 inhib 78
O=C(Cn1nc(-c2ccccc2)ccc1=O)NCCN1CCN(Cc2ccccc2)CC1	CYP2C19 inhib 84
Cc1cccc(NC2=C(NC(=O)c3ccccc3)C(=O)c3ccccc3C2=O)c1	none (no result: CYP2C19 act, CYP2C19 inhib, CYP2C9 act, CYP2C9 inh)
CSC1=C(C#N)C(c2ccccc2Cl)C2=C(N1)c1ccccc1C2=O (stereo not drawn)	CYP2C19 inhib 53 (no result: Mac1 fbg enh, CD11b adhes inh)
O=C(NC(Cc1ccccc1)c1nc2ccccc2[nH]1)C1CC(=O)N(c2ccc3c(c2)OCCO3)C1 (stereo not drawn)	CYP2C19 inhib 81
CN(C)c1c([N+](=O)[O-])cc2[nH]c(=O)[nH]c2c1[N+](=O)[O-]	none
CC1Oc2ccccc2OC1(O)c1ccc2ccccc2n1 (stereo not drawn)	none (no result: CYP2C19 act, CYP2C19 inhib, CYP2C9 act, CYP2C9 inh)
Cc1ccc(C2(CC(=O)N3CCCC3)CCOC(C(C)C)C2)cc1 (stereo not drawn)	none
CCCn1c(N)c(C(=O)CSc2nnc(C)n2Cc2ccccc2)c(=O)n(C)c1=O	none
O=C1CC(O)(C(F)F)Oc2ccc3ccccc3c21 (stereo not drawn)	CYP2C19 inhib 84.7, CYP2C9 inh 59.6
C=CCn1c(SCC(=O)Nc2cccc(OC)c2)nnc1-c1cccnc1	none
Cc1ccccc1N(Cc1nnc2n1CCCCC2)C(=O)Nc1ccccc1	none
O=C(CNS(=O)(=O)c1ccc(Br)s1)NCC1COc2ccccc2O1 (stereo not drawn)	CYP2C9 inh 64
Cc1cc(-n2c(C)cc(C(=O)CSc3nnc4sc5ccccc5n34)c2C)no1	CYP2C19 inhib 87.4
COC(=O)C1Cc2c([nH]c3ccccc23)C(C)N1 (stereo not drawn)	CYP2C19 inhib 50, CYP2C9 act 2.6
CC1(C)Cc2c(c(N3CCOCC3)nc3sc(C#N)c(N)c23)CS1	none
CC1(C)CC(=O)C2=C(C1)N(c1ccc(F)cc1)C(N)=C(C#N)C2c1cccs1 (stereo not drawn)	none
O=C(c1ccccc1)N1CCC(c2nc3c(nnn3Cc3ccccc3Cl)c(=O)[nH]2)CC1	CYP2C9 inh 62.8
O=S(=O)(c1ccc(S(=O)(=O)N2CCN(Cc3ccccc3)CC2)cc1)N1CCOCC1	none
O=C(c1ccc(Cl)cc1)N(Cc1cccs1)C1CCS(=O)(=O)C1 (stereo not drawn)	none
COc1cc(C)nc2nc(SCc3ccccc3)nn12	none
O=C1NC(CCc2ccccc2)C(=O)N1Cc1cccc2ccccc12 (stereo not drawn)	none (no result: CYP2C19 act, CYP2C19 inhib, CYP2C9 act, CYP2C9 inh)
COC(=O)c1sc(NC(=O)c2cc(-c3ccccc3)nc3ccccc23)c(C#N)c1C	CYP2C9 inh 64
CCN(CC)S(=O)(=O)c1cc(NC(=O)C(=O)c2c(-c3ccccc3)cc3ccccn23)ccc1C	CYP2C9 inh 54
COc1ccc(C2C(C#N)=C(N)OC3=C2C(=O)CCC3)c(OC)c1OC (stereo not drawn)	none
O=C(Nc1nncs1)C1c2ccccc2Oc2ccccc21	CYP2C19 inhib 54
COc1ccc(OCC(=O)N2CCN(C(=O)COc3ccc(Br)cc3)CC2)cc1	CYP2C19 inhib 64 (no result: Mac1 fbg enh, CD11b adhes inh)
COc1ccc(-c2nn3c(-c4ccc(F)cc4)nnc3s2)cc1	none
S=c1[nH]nc(-c2ccccc2)n1Cc1ccccc1	CYP2C19 inhib 61.8
O=C(/C=C/c1ccc(Cl)cc1)c1cccnc1	CYP2C19 inhib 94, CYP2C9 inh 52
O=C(NCc1ccc(Cl)cc1)c1cc(-c2cccs2)on1	CYP2C19 inhib 51, CYP2C9 inh 60
O=C1C2C3C=CC(C3)C2C(=O)N1CCc1ccccc1 (stereo not drawn)	CYP2C19 inhib 90
Brc1ccc(CSc2nnc(-c3cnccn3)n2Cc2ccco2)cc1	none
Nc1nnc(COc2cccc(C(F)(F)F)c2)s1	CYP2C19 inhib 64
O=C(Nc1ccc2c(c1)OCO2)c1ccccc1SCC(=O)N1CCCC1	none
CCCCSC1=C(C#N)C(c2ccccc2C)C(C(=O)OCC)C(=O)N1 (stereo not drawn)	CYP2C19 inhib 61, CYP2C9 inh 66
CCNC(=O)C1CC(=O)N(Cc2ccc(F)cc2)C(=Nc2ccc(OC)cc2)S1 (stereo not drawn)	CYP2C19 inhib 55
O=C(Cn1nc(-c2ccc(Cl)cc2)ccc1=O)NCc1ccc2c(c1)OCO2	CYP2C19 inhib 52.4, CYP2C9 inh 76.9
COc1cc(CNC(=O)c2cccc(COc3ccc(Cl)cc3)c2)cc(OC)c1	none (no result: CYP2C19 act, CYP2C19 inhib, CYP2C9 act, CYP2C9 inh)
O=C(NCCCn1ccnc1)c1cn(-c2ccccc2)nc1-c1ccccc1	CYP2C19 inhib 64.1, CYP2C9 inh 93.9
O=C(Nc1nc(-c2ccccc2)cs1)C1CCCN(S(=O)(=O)c2ccccc2)C1 (stereo not drawn)	CYP2C9 inh 69
O=C1CC(c2ccccc2)CN1C(=O)c1ccccc1 (stereo not drawn)	CYP2C19 inhib 52
O=S(=O)(c1cccs1)N1CCN(C/C=C/c2ccccc2)CC1	CYP2C19 inhib 86, CYP2C9 inh 74 (no result: Mac1 fbg enh, CD11b adhes inh)
